High-throughput results deposited in PubChem BioAssay by National Center for Advancing Translational Sciences (NCATS).
In the library only some 15% were active in any assay of this set; here they are far more common.
HCMV antiviral: inhibitors of human cytomegalovirus | HFF cells, HCMV-luciferase reporter, 72 h; stronger effect = lower value | activity change, negative = inhibition, % at 57.5 µM | hit rate 4.5% among 410,000; in the data active means activity change below about -60%; inconclusive means no clear call, values can overlap the other calls; inactive means above about -39%; further: on the % scale 0 is the no-effect control and ±100 the full control effect
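Human foreskin fibroblasts infected with luciferase-reporter HCMV at MOI 1 PFU/cell, compounds at two doses. Luciferase measured 72 h post infection; normalized to buffer-only basal and Salinomycin (10uM) controls.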
SARS PLpro yeast: SARS-CoV PLP inhibition in yeast | hit rate 0.19% among 330,000 | Potency, µM (top dose mostly 32.9 µM), without a hit: top-dose activity, positive = growth rescue, hits mostly activators | S. cerevisiae expressing SARS-CoV PLpro, growth rescue | AID 485353; calls by dose curve; further: potency means the concentration at half of the fitted maximal effect; 0% is about no effect; nearly all actives have a fitted effect of over 55% in size
Pf growth 96h: P. falciparum growth inhibition at 96 hours; Potency, µM (series often up to 28.7 µM), without a hit: at the top dose activity change, negative = inhibition, most hits filed as inhibitors; hit rate 6.9% among 320,000; P. falciparum luciferase reporter growth, 96 h; AID 504834; further: potency means the concentration at half of the fitted maximal effect; on the % scale 0 is the no-effect control and ±100 the full control effect
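Compounds incubated with erythrocytes infected by luciferase-expressing P. falciparum (2% hematocrit, 0.05% parasitemia final) for 96 hours, 37 C in 5% CO2. Growth inhibition scored as decreased luciferase luminescence.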
Pf growth 48h: P. falciparum growth inhibition at 48 hours (one generation) | Potency, µM (series often up to 28.7 µM), for inactives: top-dose activity change, negative = inhibition, usual class: inhibitors | P. falciparum luciferase growth in erythrocytes, 48 h | AID 504832 | hit rate 5.9% among 310,000; further: potency means the concentration at half of the fitted maximal effect; on the % scale 0 is the no-effect control and ±100 the full control effect
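Luciferase-expressing P. falciparum in infected erythrocytes (2% hematocrit, 0.1% parasitemia final) in RPMI 1640/0.5% Albumax were exposed to compound for 48 hours at 37 C, 5% CO2; growth read as luminescence.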
HCV inh: blocks hepatitis C virus; Huh7.5.1 HCVcc-Cre infection, luciferase reporter, 44 h; Potency, µM (series often up to 41.8 µM), for the others: at the highest dose activity change, negative = inhibition, most hits filed as inhibitors; hit rate 3.4% among 340,000; AID 651820; further: potency means the concentration at half of the fitted maximal effect; on the % scale 0 is the no-effect control and ±100 the full control effect
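Reporter virus HCVcc-Cre (~0.5 moi) infects cells exposed to compound; seeding density 1,000 cells/well with 4 h settling beforehand. Luminescence, 15 sec read, taken 44 h post-infection following a 15 min RT substrate incubation.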
Sm TGR inh: S. mansoni TGR enzyme inhibition; Q962Y6; hit rate 3% among 360,000; Potency, µM (titrated, usually from 114 µM), inactives show at the top dose activity change, negative = inhibition, actives largely listed as inhibitors; AID 485364; purified TGR, DTNB reduction, TNB absorbance 405 nm; further: potency means the concentration at half of the fitted maximal effect; on the % scale 0 is the no-effect control and ±100 the full control effect; nearly all actives have a fitted effect of over 60% in size
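Kinetic colorimetric format: TGR-catalysed, NADPH-driven DTNB reduction monitored via TNB absorbance. Enzyme dispensed at 20 nM; compound exposure 15 min at room temperature before reaction start.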
* marks the source's active call; other numbers are inactive results; ? = inconclusive; . = no result shown; [ ] = remark or other dose. Unless noted, the call rests on the fitted dose curve; in most records, active means well fitted curve in the direction sought with a large enough effect; inconclusive means small, poorly fitted or top-dose-only effect, or another doubt; inactive means no such curve, though single readings can be large; an effect the other way counts as inactive or inconclusive.

SMILES	HCMV antiviral	SARS PLpro yeast	Pf growth 96h	Pf growth 48h	HCV inh	Sm TGR inh
Cc1cccc(NC(=O)C2CCCCN2S(=O)(=O)c2ccccc2)c1C (stereo not drawn)	5	-1%	.	.	-1%	.
Cc1ccc(/C=C2/C(=O)ON=C2c2ccccc2)o1	28	1%	15%	41%	22%	5µM*
Cn1cnnc1SCCNS(=O)(=O)c1cccc([N+](=O)[O-])c1	-2	7%	-16%	11%	20%	-6%
CCc1ccc(/C=C/C(=O)c2cc(Br)ccc(=O)c2O)cc1	-106*	24%	.	?	?	0%
Clc1ccc(Nc2nnc(-c3ccc4c(c3)OCO4)o2)cc1	98	.	.	.	.	.
O=C(CCS(=O)(=O)c1ccccc1)N(Cc1cccnc1)c1nc2ccc(F)cc2s1	53	.	.	.	.	0.89µM*
COc1cc(C(=O)N2CCN(c3cccc(C(F)(F)F)c3)CC2)ccc1OCC(=O)N1CCOCC1	0	.	.	.	-14%	.
COc1c(C)cc(C(=O)C2CCCN(Cc3cccc4nccnc34)C2)cc1C (stereo not drawn)	?	0%	?	?	?	12%
CCOC(=O)N1CCC(NS(=O)(=O)c2ccccc2)CC1	11	0%	33%	-6%	16%	45µM*
COc1cccc(N2CCN(c3ncnc4c3[nH]c3ccc(F)cc34)CC2C)c1 (stereo not drawn)	-97*	-39%	138%	?	1.6µM*	-10%
CCOc1ccc2nc(Cl)c(/C=C/C(=O)c3ccco3)cc2c1	61	-2%	.	-3%	?	?
CC(=O)N1CCN(c2ncnc3ccccc23)CC1	?	19%	-28%	14%	20%	-9%
O=C(NC1CCCCC1)C1CCC(=O)N(Cc2cccc(C(F)(F)F)c2)C1 (stereo not drawn)	-61*	17%	19%	?	-14%	6%
O=C(NCc1ccccc1CN1CCCC1)c1ccc(S(=O)(=O)Nc2ccccc2F)cc1	-75*	.	.	.	.	.
COc1ccc(CN(C(=O)c2nsc(Cl)c2Cl)C(C(=O)NC2CCCCC2)c2ccc(OC)cc2)cc1 (stereo not drawn)	-36	-5%	?	?	?	15%
CC(=O)Nc1cccc(-c2nc3ccc(NC(C)=O)cc3[nH]2)c1	-10	-8%	?	-6%	-7%	2%
COc1ccc(Oc2nc(OC)cc(OC)n2)cc1	-13	1%	-16%	27%	-9%	.
Cc1cccc(NS(=O)(=O)c2c(C)nc3scc(C)n3c2=O)c1	-70*	-2%	16%	?	-2%	0%
CCN(CC)S(=O)(=O)c1ccc(N2CCCCC2)c(NC(=O)C2=COCCO2)c1	?	1%	1.5µM*	1.9µM*	?	1%
O=C(c1ccccc1)N1CCC(CC2CC(c3cccc(Br)c3)=NO2)(C(=O)NCC2CCCCC2)CC1 (stereo not drawn)	.	0%	5.2µM*	?	7%	-1%
Cc1ccc(NC(=O)C2CCCN(S(=O)(=O)c3c(C)noc3C)C2)c(Br)c1 (stereo not drawn)	27	3%	5.9µM*	-4%	?	-2%
O=C(O)CCc1ccc(-c2ccccc2)n1NC(=O)c1cccs1	-35	2%	?	21%	15%	50µM*
O=c1oc2ccccc2c(NC(c2ccccc2)c2ccccc2)c1[N+](=O)[O-]	-23	6%	163%	10µM*	-9%	0%
CCC1CCCCN1S(=O)(=O)c1ccc2[nH]c(=O)ccc2c1 (stereo not drawn)	10	3%	3.3µM*	11%	7%	-31%
CCCn1c(SCC(=O)NC(=O)NCc2ccccc2)n[nH]c1=O	-26	1%	.	.	12%	.
SMILES	HCMV antiviral	SARS PLpro yeast	Pf growth 96h	Pf growth 48h	HCV inh	Sm TGR inh
CC1CCCCC1NC(=O)COC(=O)COc1ccccc1F (stereo not drawn)	-38	-12%	.	.	1%	.
COc1ccc(NC(=O)COC(=O)CCc2ccc(S(=O)(=O)N3CCOCC3)cc2)c(OC)c1	18	3%	.	.	3%	.
COc1ccc(C2C(C(=O)Nc3ccccc3)=C(C)Nc3c(C(=O)Nc4ccccc4)cnn32)cc1 (stereo not drawn)	-18	.	.	.	.	0%
O=C(C1=NN[C@@H]2C(=O)N(c3cccc(C(F)(F)F)c3)C(=O)[C@H]12)c1cnccn1	-35	-1%	16%	1%	-1%	18µM*
C/C(=N\NC(=S)Nc1ccccc1C)c1cc2ccccc2o1	?	0%	7.4µM*	?	?	5%
COc1ccccc1NC(=O)/C=C\c1ccco1	39	-1%	9%	.	-1%	2.5µM*
NNC(=O)c1cc(-c2ccc(O)cc2)nc2ccc(Br)cc12	-6	-1%	?	?	3%	2%
COc1ccc(OC2CCN(S(=O)(=O)c3ccc(F)cc3)CC2)cc1	-18	-2%	-19%	-20%	17%	43%
CCCCn1c(N)c(N(CC(C)C)C(=O)C2CCN(S(=O)(=O)c3ccccc3)CC2)c(=O)[nH]c1=O	-19	7%	?	?	?	4%
CC(C)(C)c1ccc(C(=O)NCc2ccc(Cl)cc2)cc1	-16	3%	7%	?	1%	9%
CC(CN1CCOCC1)C(=O)c1ccccc1 (stereo not drawn)	-5	6%	33%	.	-6%	-26%
CC(=O)c1cccc(-n2c(CCC(=O)O)ccc2-c2cccs2)c1	40	-14%	?	?	-15%	5.6µM*
Cc1ccc(CSc2ncc(Cl)c(C(=O)NCc3ccccc3)n2)cc1	92	.	.	.	.	3%
COc1ccc(/C=N/Nc2nnc(C)n2N)cc1OC(C)=O	17	-6%	25%	.	16%	7%
O=C(NC1CC1)c1ccc(N2CCCCC2)c([N+](=O)[O-])c1	-9	-6%	2.6µM*	8.3µM*	12%	6%
Cc1ccc(-c2nc3ccc(Br)cn3c2Cc2cccc(Cl)c2)cc1	-7	.	.	.	.	.
CCOc1ccccc1/C=C/c1onc(C)c1S(=O)(=O)N1CCC(C(=O)N2CCCCCC2)CC1	-40	5%	?	7.4µM*	?	3%
O=C(CCNC(=O)c1ccc(Br)cc1)Nc1ccccc1N1CCCCC1	-38	-10%	?	?	-10%	5%
CC(=O)Nc1ccc(S(=O)(=O)NCCSCc2ccccc2Cl)cc1	-84*	17%	28%	-3%	?	6%
CCOc1cc(C(=O)Nc2cccc3ncccc23)cc(OCC)c1OCC	33	0%	15µM*	.	-6%	-10%
